Chronic BCR inh: inhibitors of chronic active B-cell receptor signaling; ABC-DLBCL IkBa-CBG/CBR reporter, luminescence ratio, 4 h; Potency, µM (doses to about 46.1 µM), for inactives: at the top dose activity change, negative = inhibition, usual class: inhibitors; 0.05% of 340,000 active; active means well fitted inhibition curve with a large enough effect in the signal ratio, with a control signal flat, not every such curve was filed as active; inconclusive means small, poorly fitted or top-dose-only effect, or effect the other way, or a change in a side signal; the % refers to the signal ratio;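 further: potency means the concentration at half of the fitted maximal effect; plate controls were basal doxycycline-induced cells for no effect and cells given 10 µM MG132 for full effect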
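Doxycycline induced both beetle luciferases in TMD8 lymphoma cells; IKK-driven degradation limits the IkappaBalpha-fused green signal, while red luminescence normalises for cell number and nonspecific effects. Compounds tested up to 46 uM, 4 hrs.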
SW480 rereplic: induces DNA re-replication in SW480 colon adenocarcinoma cells; SW480 DNA re-replication, Hoechst DNA content imaging, 48 h; Potency, µM (highest dose often 46.1 µM), inactives show at the top dose re-replication activation, most hits filed as activators; 1.8% of 340,000 active; AID 624297; further: potency means the concentration at half of the fitted maximal effect; % of control where 0% means no effect; nearly all actives have a fitted effect of over 55% in size
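SW480 cells exposed to compounds for 48 hr at 37 C, 5% CO2, then Hoechst-stained 40 min. Nuclear DNA content imaged by fluorescence scanning (405 nm excitation, 500-530 nm emission); re-replication scored as increased high-intensity nuclei.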
RORgamma inh: ROR gamma (mouse) transcription inhibition | P51450 | Drosophila S2 Gal4-RORgamma UAS-luciferase reporter, 20 h | Potency, µM (doses to about 53.6 µM), for the others: at the top dose activity change, negative = inhibition, most hits filed as inhibitors | 5.4% of 310,000 active; further: potency means the concentration at half of the fitted maximal effect; on the % scale 0 is the no-effect control and ±100 the full control effect; nearly all actives have a fitted effect of over 60% in size
Target sequence (P51450 whole entry, looked up, the tested form may be a part): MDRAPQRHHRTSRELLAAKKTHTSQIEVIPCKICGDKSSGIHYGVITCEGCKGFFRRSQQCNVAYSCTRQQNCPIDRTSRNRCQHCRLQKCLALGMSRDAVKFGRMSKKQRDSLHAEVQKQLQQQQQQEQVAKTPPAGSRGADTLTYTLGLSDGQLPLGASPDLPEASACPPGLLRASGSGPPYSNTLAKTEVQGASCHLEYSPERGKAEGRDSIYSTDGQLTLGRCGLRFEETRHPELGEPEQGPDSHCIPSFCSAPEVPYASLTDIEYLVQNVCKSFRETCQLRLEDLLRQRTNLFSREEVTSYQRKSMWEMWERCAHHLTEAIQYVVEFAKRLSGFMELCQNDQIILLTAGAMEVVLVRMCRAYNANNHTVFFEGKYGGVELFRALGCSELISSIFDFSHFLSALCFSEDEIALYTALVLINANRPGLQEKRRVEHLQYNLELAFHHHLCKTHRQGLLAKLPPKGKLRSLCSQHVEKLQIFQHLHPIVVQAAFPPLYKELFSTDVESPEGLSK
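Read-out: Photinus luciferase luminescence; inhibitors lower reporter signal. Insect Schneider cells with Gal4-ROR gamma fusion under metallothionein promoter, UAS reporter; 700 uM final copper sulfate induction, 20 hr, ambient temperature.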
Giardia killer: kills Giardia lamblia; Giardia lamblia trophozoite viability; activity change, % at 7.66 µM, hits read low; 0.15% of 340,000 active; AID 540267; in the data active means activity change below about -80%; inconclusive means between about -30% and that limit;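 further: parasites exposed to compound for two days anaerobically before the ATP read; on the % scale 0 is the no-effect control and ±100 the full control effect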
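Luminescence from cellular ATP indicates surviving trophozoites (100 cells/well) following 48 hrs anaerobic compound treatment at 37 deg C; signal develops 15-30 min at room temperature.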
VP16 counter: inhibits Gal4-VP16 luciferase reporter, ROR gamma counter-screen. 3.5% of 310,000 active. Drosophila S2 Gal4-VP16 UAS-luciferase, luminescence, 20 h. AID 2546. Potency, µM (doses to about 53.6 µM), inactives show at the highest dose activity, negative = inhibition, hits mostly inhibitors;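 further: Gal4-VP16 expression switched on by copper sulfate through the metallothionein promoter; potency means the concentration at half of the fitted maximal effect; on the % scale 0 is the no-effect control and ±100 the full control effect; nearly all actives have a fitted effect of over 50% in size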
MCF10A rerep: inducers of DNA re-replication in MCF 10A breast cells; AID 624296; 2.9% of 350,000 active; Potency, µM (series often up to 46.1 µM), inactives show at the highest dose activity, positive = re-replication, hits mostly activators; MCF 10A DNA re-replication, Hoechst nuclear intensity, 48 h; further: potency means the concentration at half of the fitted maximal effect; % of control where 0% means no effect; nearly all actives have a fitted effect of over 50% in size
Starred values were filed as active, the others as inactive; ? = inconclusive; · = no result shown; ! = not confirmed by another sample; [ ] = another dose, or the depositor's remark. Hits are enriched below; roughly 8.3% of the tested compounds scored in any of these assays. Unless noted, the call rests on the fitted dose curve; in most records, active means well fitted curve in the direction sought with a large enough effect; inconclusive means small, poorly fitted or top-dose-only effect, or another doubt; inactive means no such curve, though single readings can be large; an effect the other way counts as inactive or inconclusive.

SMILES | Chronic BCR inh | SW480 rereplic | RORgamma inh | Giardia killer | VP16 counter | MCF10A rerep
O=C(CCC(F)(F)F)N1CCCC(CO)(CCc2ccccc2)C1 (centres undefined) | 2.6% | ? | 1.8% | -5.7 | -8.9% | 0.651µM*
ClCC1CN(Cc2ccccc2Cl)CCO1 (centres undefined) | 0.6% | 0.4% | 3.8% | -12.7 | 0.8% | ?
C=CCCO[C@@H]1O[C@@H](C)[C@H](O)C[C@H]1O | -2.7% | -5.5% | · | 18.5 | · | -2.2%
COc1ccc(C(NC(=O)c2c(F)c(F)c(F)c(F)c2F)c2ccccc2)cc1 (centres undefined) | ? | ? | 2.8% | -2.0 | -3.9% | 6.51µM*
CCOC(=O)c1sc2ncn(CC(=O)N(CC)CC)c(=O)c2c1C | 3.8% | ? | 14.0% | 6.4 | -13.6% | 14.6µM*
CC(C)C(C)NC(=O)CSc1nc2scc(-c3ccco3)c2c(=O)n1-c1ccccc1 (centres undefined) | 3.8% | -5.3% | ? | -15.4 | 14.1µM* | 13.3%
CC(C)=CCC/C(C)=C/CNC(=O)C[C@H]1C[C@H](C(=O)N2CCOCC2)[C@@]2(CCC3CCCC3)c3[nH]c4cc(-c5ccco5)ccc4c3CCN2C1=O | -1.2% | 18.2%[9.22 µM] | · | 13.7 | · | -21.9%
O=C(O)c1ccc(S(=O)(=O)N2CCC(NC(=O)C3CCCCC3)CC2)cc1 | 0.4% | -10.6% | -1.3% | -12.5 | -7.8% | 3.4%
O=C(COC(=O)c1cccc(F)c1)NC(=O)NCc1ccccc1 | 0.4% | 12.4% | · | 1.6 | · | 6.0%
CC(=O)Cn1ncc(Br)c(Br)c1=O | ? | 3.66µM* | 11.2µM* | 6.9 | 0.4%[10 µM] | 2.06µM*
Nc1ccccc1SCC(=O)Nc1cccc2ccccc12 | ? | 4.8%[1.84 µM] | -9.1% | 16.9 | 15.0% | -2.0%
COc1ccc(CN(C(=S)Nc2ccccc2)C2CC(=O)N(c3ccc(F)cc3)C2=O)cc1 (centres undefined) | -0.1% | 0.8% | 35.3% | 0.3 | -12.7% | ?
CC(C)(C)c1nnc(N/N=C/c2cc(Br)ccc2O)n(N)c1=O | ? | ? | 12.6µM* | 2.1 | 10µM* | ?
CC1CC(c2ccccc2)n2nc(NC(=O)c3ccco3)nc2N1 (centres undefined) | 7.1% | 1.0% | -41.2% | 7.3 | -10.7% | 1.1%
CC(C)C[C@H](NC(=O)c1[nH]cnc1C(=O)N[C@@H](C)C(=O)OC(C)(C)C)C(=O)OCc1ccccc1 | 0.5% | -5.6% | 15.8µM* | -22.6 | ? | ?
COc1ccc(C(=O)NNC(=O)c2ccccn2)cc1 | ? | 9.0% | 7.08µM* | -13.7 | 5.62µM* | 2.7%
CCCCOc1cc(C(=O)NCCN(CC)CC)c2ccccc2n1 | ? | -48.6% | -42.8% | -11.7 | ? | 11.6µM*!
COc1ccccc1-c1oc2ccccc2c(=O)c1O | · | · | 20µM* | · | 1.0% | ·
O=C(C1COc2ccccc2O1)N1CCN(c2nc3c(F)cc(F)cc3s2)CC1 (centres undefined) | -0.1% | 1.0% | · | 7.0 | · | 27.6%
CCCCNC(=S)NNC(=O)CCn1cc(C)cn1 | ? | 1.2% | 1.58µM* | 6.1 | 6.31µM* | 1.2%
CC(Oc1cccc(Br)c1)C(=O)NNC(=O)c1ccccn1 (centres undefined) | ? | ? | · | -15.5 | · | 16.4%
CCOC(=O)c1cccc(Nc2nc(-c3cccnc3)nc3ccccc23)c1 | ? | ? | ? | -11.6 | ? | 23.1µM*
COc1cccc(CNC(=O)c2cc3c(C)nc4ccccc4c3o2)c1 | ? | 2.1% | 32.0% | 6.6 | ? | 2.1%
CCc1cc(=O)oc2c(C)c(OCC(=O)N3CCCc4ccccc43)ccc12 | ? | 6.1% | 11.2µM* | -19.4 | ? | -12.9%
CN(C)c1ccc(NC(=O)CSc2nc3ccccc3c(=O)n2C2CCCCC2)cc1 | ? | 0.7% | -15.3% | -1.0 | -2.6% | ?
